Shown are actives, neighbours in structure and some others; about 2.8% of the full set was active somewhere.
HSP90 inh: inhibitors of HSP90 luciferase refolding in rabbit reticulocyte lysate; AID 1789; luciferase refolding luminescence, 3 h; inhibition, % at 5.6 µM; 290,000 compounds, 0.91% hits;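 active means inhibition above the screen-wide mean plus 3 SD, computed separately per campaign, cut at about 16% in these data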;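 further: 0% = DMSO wells and 100% = 60 µM geldanamycin wells; inhibitors lower the luminescence because luciferase stays unfolded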
SENP8 block-1: inhibitors of human SENP8 protease; purified SENP8, Z-RLRGG-aminoluciferin cleavage, luminescence; Q96LD8; inhibition, % at 10 µM; 330,000 compounds, 1.2% hits; AID 2540; in the data active means inhibition above about 50%
Target sequence (Q96LD8 whole entry, looked up): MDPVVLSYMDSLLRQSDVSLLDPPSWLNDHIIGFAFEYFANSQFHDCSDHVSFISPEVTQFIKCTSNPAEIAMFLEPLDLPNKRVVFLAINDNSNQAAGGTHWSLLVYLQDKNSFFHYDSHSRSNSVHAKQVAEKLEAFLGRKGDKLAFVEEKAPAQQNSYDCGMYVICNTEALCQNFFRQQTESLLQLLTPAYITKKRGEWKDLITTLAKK
SENP8 block-2: blocks human SENP8 cleavage of Nedd8 substrate | Q96LD8 | AID 602440 | inhibition, % at 20 µM | recombinant SENP8, Nedd8 substrate fluorescence | 360,000 compounds, 0.64% hits; in the data active means inhibition mostly above about 40%, no sharp cut-off; inactive means mostly below about 27%
SENP6 block: blocks the human protease SENP6 | Q9GZR1 | Recombinant SENP6 catalytic domain, aminoluciferin luminescence | inhibition, % at 10 µM | 330,000 compounds, 1.8% hits;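 active means inhibition above about 50% at the single tested dose, limit read from the data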;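 further: plate controls were DMSO wells with enzyme for no effect and DMSO wells lacking enzyme for full effect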
SENP7 block: blocks the human protease SENP7; Q9BQF6; recombinant SENP7, Z-RLRGG-aminoluciferin luminescence, 40 min; inhibition, % at 5 µM; 330,000 compounds, 1.5% hits; AID 434973;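 active means inhibition above about 50% at the single test dose, limit read from the data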;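 further: plate controls were DMSO with enzyme for no effect and no enzyme buffer wells for full effect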
Platelet DG rel: modulates dense granule release in human platelets. human platelet-rich plasma, SFLLRN dense granule ATP release, luminescence. inhibition, %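 (compounds screened at 7.5 µM in platelet-rich plasma)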. 300,000 compounds, 0.22% hits. AID 1663;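 active means mean replicate score, as percent of positive control, at or above 50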
SENP8 conf: confirmation of human SENP8 protease inhibitors | AID 488912 | inhibition, % at 12.5 µM | 6,200 compounds, 40% hits | Recombinant SENP8, Z-RLRGG-aminoluciferin luminescence, 60 min | shares compounds with SENP7 block;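 active means mean inhibition across replicates above about 50%, limit read from the data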
SENP6 confirm: human SENP6 inhibition, confirmed. AID 488915. 6,200 compounds, 58% hits. recombinant SENP6, Z-RLRGG-aminoluciferin luminescence. inhibition, % at 12.5 µM. shares compounds with SENP7 block
SENP7 confirm: human SENP7 inhibition, confirmed; 6,200 compounds, 69% hits; inhibition, % at 12.5 µM; recombinant SENP7, Z-RLRGG-aminoluciferin luminescence, 40 min; shares compounds with SENP7 block; AID 488917
Casp3 select: inhibits human caspase-3 in SENP selectivity test. shares compounds with SENP7 block. purified caspase-3, Z-DEVD-aminoluciferin luminescence, 60 min. inhibition, % at 12.5 µM. 6,200 compounds, 60% hits. AID 488918;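 active means mean inhibition above about 50%, limit read from the data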;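 further: plate controls were enzyme with DMSO for no effect and wells without caspase-3 for full effect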
Target sequence (P42574 28-227 limits assumed): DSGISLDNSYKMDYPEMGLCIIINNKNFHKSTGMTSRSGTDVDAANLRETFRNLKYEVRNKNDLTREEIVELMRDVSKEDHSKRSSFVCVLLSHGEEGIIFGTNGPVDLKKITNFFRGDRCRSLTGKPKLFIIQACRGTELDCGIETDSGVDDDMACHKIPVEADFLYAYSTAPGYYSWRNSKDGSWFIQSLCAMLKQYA
Luc interf: luminescence interference (SENP counter-screen); shares compounds with SENP7 block; Pre-incubated SENP8/Z-RLRGG-aminoluciferin, luciferase luminescence interference; inhibition, % at 12.5 µM; 6,200 compounds, 39% hits;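 active means mean inhibition above about 50% when retested at one dose, limit read from the data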;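 further: plate controls were DMSO wells with completed reaction for no effect and substrate without enzyme for full effect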
* = called active by the depositor; . = not tested or not shown.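 How the source made its calls, unless noted: active means mean inhibition above about 50% in the one-dose retest (limit read from the data); inactive means the rest.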

SMILES	HSP90 inh	SENP8 block-1	SENP8 block-2	SENP6 block	SENP7 block	Platelet DG rel	SENP8 conf	SENP6 confirm	SENP7 confirm	Casp3 select	Luc interf
O=C(CSc1ncnc2c1cnn2-c1cccc(Cl)c1)NCC1CCCO1 (stereo not given)	-2.1	87.4*	-20.0	88.9*	5.6	-7.6	-5.2	26.3	16.7	45.2	9.7
N/C(=N\OC(=O)c1ccco1)c1ccc(Br)cc1	-5.2	74.2*	0.1	92.6*	76.0*	.	83.9*	82.9*	96.9*	75.0*	72.6*
O=C(Nc1ccccc1)Nc1ccc(F)cc1F	-3.0	43.9	29.2	66.7*	69.6*	13.4	59.4*	56.2*	82.1*	67.3*	45.0
O=C(O)c1ccc(-n2cc(C(=O)c3ccccc3O)cn2)cc1	-1.5	77.9*	12.4	84.2*	78.0*	-3.1	80.9*	78.6*	93.2*	91.3*	85.0*
O=C(O)CSc1nc2c(cnn2-c2ccccc2)c(=O)n1-c1ccc(Br)cc1	3.7	41.3	19.3	55.8*	3.4	0.8	40.2	37.3	24.4	9.5	59.7*
O=C(Nc1ccccn1)c1ccc(C(=O)c2ccccc2)cc1	.	19.1	8.6	49.7	45.4	2.5	.	.	.	.	.
O=C(Nc1cc([N+](=O)[O-])ccc1O)c1cccc([N+](=O)[O-])c1	-2.5	68.6*	29.2	83.3*	67.2*	2.0	84.8*	82.7*	97.1*	86.4*	70.4*
COc1ccc(N2CC(C(=O)NNC(=O)c3ccc(Br)cc3)CC2=O)c(OC)c1 (stereo not given)	.	-5.8	11.8	-16.7	-3.4	19.4	.	.	.	.	.
Cc1nn(Cc2ccccc2)c(C)c1CNC(=O)CN=C1NS(=O)(=O)c2ccccc21	.	-6.3	13.8	-9.4	-5.7	.	.	.	.	.	.
COc1ccc(C(=O)Nc2cccc(C(=O)O)c2)cc1S(=O)(=O)N1CCCC1	2.2	35.8	3.2	51.2*	54.4*	2.5	37.8	35.8	73.4*	15.9	9.3
CCOC(=O)c1sc2ncnc(Nc3cccc(C(=O)O)c3)c2c1C	-1.2	1.7	-67.6	-31.4	-1.4	14.7	.	.	.	.	.
O=C(OCc1ccccc1)N1CCC2CC1c1c2cccc1N1CCOCC1 (stereo not given)	.	.	19.2	.	.	.	.	.	.	.	.
Nc1c2c(nc3sc4c(c13)CCCC4)-c1ccccc1CC2	8.6	92.4*	-399.1	92.0*	90.4*	2.5	19.5	93.3*	95.5*	81.5*	6.2
Cc1ccc(NC(=O)C(=O)NNC(=O)c2cccs2)cc1	-1.0	55.0*	1.3	56.8*	41.0	-0.6	-22.8	35.6	78.8*	82.8*	17.2
N#CC(Cc1cccs1)c1nc2ccccc2[nH]1 (stereo not given)	.	.	-33.5	.	.	.	.	.	.	.	.
C(#CC1CCCCC1)c1ccc2c(c1)COc1c3ccccc3nn1-2	.	16.4	-2.1	37.3	18.7	19.5	.	.	.	.	.
O=C(Nc1ccc(O)cc1C(=O)O)c1cccs1	-3.0	39.6	10.9	50.1*	40.7	0.3	52.3*	48.6	82.5*	79.4*	60.8*
N#C/C(=N\Nc1ccc(S(=O)(=O)N2CCCCCC2)cc1)C(N)=S	0.1	15.1	31.2	-17.6	-6.9	-0.6	.	.	.	.	.
COc1ccc(NC(=O)COC(=O)C2CCCCC2)c([N+](=O)[O-])c1	-2.9	-0.8	12.0	-10.0	1.7	-2.7	.	.	.	.	.
Cc1nc2c(-c3ccc(F)cc3)c(C)nn2c(C)c1CCC(=O)N1CCOCC1	-1.4	6.9	-14.9	-0.1	-1.2	-1.2	.	.	.	.	.
CN(C)c1ccc(NC(=O)Nc2cccc(Cl)c2)cc1	-0.7	80.4*	17.3	89.2*	88.5*	25.8	76.3*	85.4*	99.3*	82.2*	66.2*
COc1ccc(C(=O)NCC(=O)N/N=C/c2ccco2)cc1OC	6.5	-10.5	14.4	101.2*	-6.6	-2.5	7.3	6.9	13.8	7.1	6.9
